Inhibition data for 60 molecules are collected here from PubChem BioAssay AID2315 (National Center for Advancing Translational Sciences (NCATS), 2010).

Each structure is given as a SMILES string. Among all 290,000 compounds or so, about 27,000 (9.3%) were called active. Rule as the data show it: active = inhibition mostly above about 28% (no sharp cut-off); inactive = mostly below about 43%. The list comes from a sample in which actives are over-represented; it also holds similar structures and randomly drawn compounds.

As usually defined, the inhibition is the change of the read-out against control, counted positive when it falls.

The assay is described as follows: A qHTS for Small Molecule Inhibitors of Shiga Toxin. Also: 0% is about no effect. The conditions noted are these: Vero cells, Shiga toxin protein synthesis inhibition reporter; at 38.7 µM, stronger effect = higher value. (In qHTS, concentration-response curves come from the screen itself.)
With `O=C(O)c1ccc2c(c1)C(=O)N(c1ccc(/C=C/C(=O)c3ccccc3)cc1)C2=O`, the inhibition was 70.9% (active).
On to `Cc1c(NC(=O)c2cc(-c3ccc(Br)cc3)on2)c(=O)n(-c2ccccc2)n1C`, for which the inhibition was 20% (inactive).
As to `Cc1[nH]n(C(N)=S)c(=O)c1N=Nc1ccc(Cl)cc1Cl`, the inhibition is 44.3% (active).
Then `CCS(=O)(=O)N1CCC(N2CCN(c3ccccc3)CC2)CC1`, with -4.18% (inactive).
Regarding `CN(CC(=O)NCc1ccc(Cl)cc1)S(=O)(=O)c1cccs1`, the inhibition was 45.6% (inactive).
Turning to `C/C(=N\NS(=O)(=O)c1ccc(Br)cc1)c1cccs1`, the inhibition is -4.11% (inactive).
In the case of `COc1ccc(C(=O)NC2CC(C)(C)Cc3c2cnn3-c2ccccc2C)o1` (stereo not given), the inhibition was -10.5% (inactive).
Consider `O=C(COC(=O)CNC(=O)c1ccco1)Nc1ccc(F)cc1`, for which the inhibition is -5.84% (inactive).
Regarding `CCc1cccc(NC(=O)CCNS(=O)(=O)c2cccc3nonc23)c1`, the inhibition is -3.23% (inactive).
In the case of `NC(=O)C1=C[C@H](c2csc3ccccc23)C[C@H](OCc2ccc(CO)cc2)O1`, the inhibition is 24% (inactive).
Then `CCOC(=O)N1CCC(N2Cc3cccc(C(=O)Nc4ccc(S(=O)(=O)N(CC)CC)cc4)c3C2=O)CC1`, with -14% (inactive); and `CCC(C)NCC(=O)Nc1ccc([N+](=O)[O-])cc1C(=O)Nc1ccccc1F` (stereo not given), with 13% (inactive).
With `O=C(NCC(=O)N1CCN(c2ccccc2O)CC1)c1ccc2ccccc2c1`, the inhibition was 22.1% (inactive).
With `O=C(Nc1sc2c(c1C(=O)O)CCC2)c1ccccc1F`, the inhibition is 15% (inactive).
Turning to `COc1ccccc1NC(=O)C1=C(C)NC(=O)NC1c1ccc(C)s1` (stereo not given), the inhibition was 1.28% (inactive).
With `COc1ccc(OCC(=O)Nc2nnc(-c3ccco3)s2)cc1`, the inhibition was 2.24% (inactive).
Turning to `O=C(c1ccc(-c2ccccc2)cc1)C1CCCN(C(=O)c2cncs2)C1` (stereo not given), the inhibition is 16.3% (inactive).
In the case of `COc1ccccc1CNS(=O)(=O)c1c(C)[nH]c(C)c1C(=O)N1CCCCC1`, the inhibition is 2.2% (inactive).
In the case of `O=[N+]([O-])c1cccc(C2=NCCS2)c1` it was 8.55% (inactive).
On to `CC(=O)c1ccc(N2CCN(CC(O)c3ccccc3)CC2)cc1` (stereo not given), for which the inhibition is 26.5% (inactive).
As for `C=CCNC(=O)c1ccc(C)c(Br)c1`, the inhibition is 19.7% (active).
In the case of `CCCCNC(=O)C1(O)c2ccccc2NC(=O)N1c1ccc(Cl)cc1` (stereo not given) it was 20.3% (inactive).
With `Cc1cc(C)cc(NC(=O)N2CCCCCCC2)c1`, the inhibition is -6.48% (inactive).
In the case of `CCCCNC(=O)N(O)C1N(/N=C/c2ccc(N(C)C)cc2)C(=S)SC1(C)C` (stereo not given) it was -5.76% (inactive); in that of `Cc1cccc(CSc2nnc(NC(=O)CSc3nnc(C)s3)s2)c1`, -22% (inactive); in that of `CCOC(=O)C1(Cc2ccccc2C(F)(F)F)CCN(C(=O)c2cc(C)n(C)n2)CC1`, 109% (active).
In the case of `O=C1CCc2cc(S(=O)(=O)N3CCC(C(=O)NCc4ccccc4Cl)CC3)ccc2N1` it was -4.83% (inactive).
Turning to `COC(=O)c1cccc(N(CC(=O)NCC2CCCO2)C(=O)CCC(=O)Nc2cc(C)on2)c1` (stereo not given), the inhibition was -11.3% (inactive).
In the case of `Cc1ccc2c(c1)c1ncn(Cc3ccc(F)cc3)c(=O)c1n2C`, the inhibition is -13.4% (inactive).
On to `N/C(=N\OC(=O)CCC1CCCCC1)c1ccccn1`, for which the inhibition is 84.9% (active).
Consider `O=C(Nc1cccc(Cl)c1)OCc1ccccn1`, for which the inhibition was 98% (active).
For the molecule `O=c1ccc2cc(S(=O)(=O)NCCCc3ccccc3)ccc2[nH]1`, the inhibition is 3.55% (inactive).
As for `CCC(C)(C)C1CCC(=NNC(=O)c2ccc(Br)o2)CC1` (stereo not given), the inhibition was 123% (active).
Take `O=c1oc2ccccc2cc1-c1csc(Nc2ccc(O)cc2)n1`: the inhibition is 111% (active).
`CCN(CC)S(=O)(=O)c1ccc(N2CC(C(=O)NCc3cccnc3)CC2=O)cc1` (stereo not given): the inhibition is -5.91% (inactive).
With `CCC(=O)Nc1nnc(S(=O)(=O)N2CCCc3ccccc32)s1`, the inhibition was -3.3% (inactive).
Consider `O=C(O)CSc1c2c(nc3cc(C(=O)Nc4cccc(C(F)(F)F)c4)ccc13)CCCC2`, for which the inhibition is -3.73% (inactive).
In the case of `Cc1n[nH]c(=O)n1-c1ccc(Oc2ccccc2)cc1` it was 32% (active); in that of `COC(=O)c1ccc(COc2ccc(C#N)cc2)o1`, -6.04% (inactive); in that of `Cc1ccc(C(=O)NCC(=O)OCC(=O)NC2CCCCCCC2)cc1`, -5.5% (inactive).
As for `COc1ccc(S(=O)(=O)NCCOc2ccccc2)cc1F`, the inhibition was 21% (inactive).
Take `Oc1c(Br)cccc1/C=N/Nc1c(F)c(F)c(F)c(F)c1F`: the inhibition was 16% (inactive).
For `O=C(NCC(=O)N1CCN(c2ccccc2F)CC1)c1cccs1`, the inhibition was 26.2% (inactive).
For `CCOC(=O)N1CCN(C(=O)c2ccc3c(c2)N(Cc2ccc(C)cc2)CCS3)CC1`, the inhibition was -7.18% (inactive).
In the case of `CCOc1cccc(-n2nnnc2-c2ccc(OC)cc2)c1`, the inhibition was 0.378% (inactive).
In the case of `CCOc1cccc(/C=C/c2ccc3ccccc3n2)c1OC(C)=O` it was 50.8% (inactive).
As to `CCCCNC(=O)c1cn(CC)c2cc(N3CCN(C(=O)c4ccco4)CC3)c(F)cc2c1=O`, the inhibition was -7.36% (inactive).
Take `CO/N=C/CC(=O)c1ccc(OC)cc1`: the inhibition was 91.1% (active).
Take `CCCOC(=O)Nc1ccccc1C(N)=O`: the inhibition is -12.3% (inactive).
As for `CCN1CCN(c2ccc(NC(=O)c3cnccn3)cc2)CC1`, the inhibition is 48.5% (active).
With `O=C(Nc1cc(-c2nc3ncccc3o2)ccc1Cl)c1ccco1`, the inhibition was -5.97% (inactive).
As to `CCCC(=O)N1CCN(c2nnc(-c3ccc(C)cc3)c3ccccc23)CC1`, the inhibition was -11.9% (inactive).
For `CCC(C(=O)OC)n1cnc2c(oc3ccccc32)c1=O` (stereo not given), the inhibition was 27.3% (inactive).
For the molecule `CC1CC(C)CN(C(=O)C2CC(=O)N(c3ccc(F)cc3)C2)C1` (stereo not given), the inhibition is -7.56% (inactive).
On to `COCCNC(=O)C1CCN(C(=O)C2CC(=O)N(c3ccc(C)cc3)C2)CC1` (stereo not given), for which the inhibition is -14.7% (inactive).
For the molecule `Cc1cccc2sc(N(CCCN(C)C)C(=O)CCS(=O)(=O)c3ccccc3)nc12`, the inhibition is 6.64% (inactive).
In the case of `COc1ccc(CCNC(=O)NS(=O)(=O)c2ccc(C)cc2)cc1OC`, the inhibition is 4.27% (inactive).
As for `O=c1c2cc([N+](=O)[O-])ccc2nc2n1CCC2`, the inhibition is -7.31% (inactive).
Then `O=C(Nc1ccc([N+](=O)[O-])cc1)C1(c2ccccc2)CCOCC1`, with -4.2% (inactive); and `N#CCSc1nc(-c2ccccc2)nc2ccc(F)cc12`, with 4.25% (inactive).
